High-throughput results deposited in PubChem by National Center for Advancing Translational Sciences (NCATS).
G9a inh = inhibitors of human histone lysine methyltransferase G9a | Potency, µM (doses to about 102 µM), for the others: top-dose activity, negative = inhibition, usual class: inhibitors | 350,000 tested, 8.8% active | Q96KQ7 | G9a H3K9 monomethylation, AlphaScreen, 2 h | AID 504332; further: on the % scale 0 is the no-effect control and ±100 the full control effect; nearly all actives have a fitted effect of over 75% in size
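Using a bead-based AlphaScreen, monomethylated H3K9 product from 2 h room-temperature reactions (G9a 20 nM, peptide 500 nM, SAM 20 uM) was detected with 0.5 ug/mL rabbit anti-H3K9me1 antibody.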
BAZ2B block = blocks human BAZ2B; Q9UIF8; AlphaScreen BAZ2B-H3K14Ac peptide displacement; Potency, µM (top dose mostly 114 µM), inactives show top-dose activity change, negative = inhibition, usual class: inhibitors; 360,000 tested, 4.4% active; further: on the % scale 0 is the no-effect control and ±100 the full control effect; nearly all actives have a fitted effect of over 60% in size
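AlphaScreen displacement: compounds (up to 110uM) incubated 30 min at room temperature with a preformed 50 nM BAZ2B/50 nM biotinylated H3K14Ac peptide complex in PBS pH 7.4 with Tween-20. Donor and acceptor beads at 10 ug/mL final added, 20 min light-protected before reading.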
HP1b binding inh = HP1-beta chromodomain-methylated histone interaction inhibition; 390,000 tested, 0.56% active; P83916; AID 540317; AlphaScreen HP1-beta / biotin-H3K9me3 peptide binding; Potency, µM (top dose mostly 114 µM), for inactives: at the highest dose activity change, negative = inhibition, most hits filed as inhibitors; further: nearly all actives have a fitted effect of over 70% in size
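Compound inhibition of the preformed complex between 50 nM HP1-beta and 50 nM biotinylated H3K9me3 peptide was read by AlphaScreen. Buffer was PBS pH 7.4 with 0.01% Tween-20. Incubations ran 30 min at room temperature, with 10 ug/mL donor/acceptor beads.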
JMJD2A Tudor = inhibitors of human JMJD2A Tudor domain | O75164 | AlphaScreen JMJD2A-Tudor / H3K4me3 peptide binding | Potency, µM (highest dose often 114 µM), inactives show top-dose activity change, negative = inhibition, actives largely listed as inhibitors | 390,000 tested, 4.4% active; further: on the % scale 0 is the no-effect control and ±100 the full control effect; nearly all actives have a fitted effect of over 50% in size
L3MBTL1 block = blocks human L3MBTL1; Q9Y468; AlphaScreen L3MBTL1–H3K9me1 peptide binding; Potency, µM (doses to about 57.1 µM), inactives show at the top dose activity, negative = inhibition, actives largely listed as inhibitors; 230,000 tested, 0.66% active; AID 485360; further: on the % scale 0 is the no-effect control and ±100 the full control effect; nearly all actives have a fitted effect of over 60% in size
Target sequence (Q9Y468 whole entry, looked up): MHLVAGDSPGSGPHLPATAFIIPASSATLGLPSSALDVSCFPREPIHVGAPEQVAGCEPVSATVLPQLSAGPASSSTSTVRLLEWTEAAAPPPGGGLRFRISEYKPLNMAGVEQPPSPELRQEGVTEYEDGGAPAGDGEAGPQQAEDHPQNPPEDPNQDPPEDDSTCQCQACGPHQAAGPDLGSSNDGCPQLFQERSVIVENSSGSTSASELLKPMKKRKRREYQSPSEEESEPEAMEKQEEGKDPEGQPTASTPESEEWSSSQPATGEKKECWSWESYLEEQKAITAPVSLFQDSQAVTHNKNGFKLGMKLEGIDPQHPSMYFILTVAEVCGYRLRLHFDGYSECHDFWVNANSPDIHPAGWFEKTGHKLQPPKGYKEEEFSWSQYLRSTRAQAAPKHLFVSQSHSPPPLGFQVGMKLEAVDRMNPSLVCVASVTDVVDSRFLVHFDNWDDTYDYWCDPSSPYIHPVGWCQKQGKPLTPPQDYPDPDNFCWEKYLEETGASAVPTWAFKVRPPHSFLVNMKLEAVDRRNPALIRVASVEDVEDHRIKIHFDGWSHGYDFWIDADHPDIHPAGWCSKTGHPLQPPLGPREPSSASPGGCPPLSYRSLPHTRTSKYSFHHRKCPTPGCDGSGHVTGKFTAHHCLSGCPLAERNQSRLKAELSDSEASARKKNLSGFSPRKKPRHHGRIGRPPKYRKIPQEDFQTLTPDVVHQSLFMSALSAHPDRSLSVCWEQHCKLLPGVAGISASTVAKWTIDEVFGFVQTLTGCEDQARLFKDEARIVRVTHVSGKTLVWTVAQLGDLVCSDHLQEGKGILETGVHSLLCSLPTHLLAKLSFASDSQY
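L3MBTL1 (50 nM) pre-complexed 30 min with biotinylated H3(1-15)K9me1 peptide (75 nM), then compounds added for 30 min at room temperature; AlphaScreen streptavidin donor/nickel chelate acceptor beads (10 ug/mL final) read after 30 min dark incubation.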
The depositor's hits bear a star; ? = inconclusive; / = not tested or not shown; ! = a repeat was not active; [ ] = another dose, or the depositor's remark. Hits are enriched below; roughly 11% of the tested compounds scored in any of these assays. The call rests on the fitted dose curve; in most records, active means well fitted inhibition curve with a large enough effect; inconclusive means small, poorly fitted or top-dose-only effect; inactive means no such curve, though single readings can be large or run the other way. Potency means the concentration at half of the fitted maximal effect.

SMILES | G9a inh | BAZ2B block | HP1b binding inh | JMJD2A Tudor | L3MBTL1 block
COc1ccc(N2C(=O)C(Cl)=C(Nc3ccccc3OC)C2=O)cc1 | 44.7µM* | ? | -27.7% | ? | -21.3%
CC/C(=N/Nc1cccc(C)c1)c1cnnc(SC)n1 | 7.08µM* | -35.3% | 17.2% | 56.2µM* | -8.6%
O=C(c1cc([N+](=O)[O-])ccc1Cl)N1CCN(c2ccc([N+](=O)[O-])cc2)CC1 | ? | -35.1% | -0.5% | -31.5% | -14.1%
O=C(Nc1cccc(N2CCCC2)c1)c1cccs1 | 3.16µM* | ? | ? | ? | -15.1%
O=C(CN1CCCCCCC1)N/N=C/c1ccc(F)c(F)c1 | ? | -37.1% | -37.4% | 3.16µM* | 7.6%
COc1ccc(-n2c(=O)c3sc4ccccc4c3n(Cc3ccccc3C)c2=O)cc1OC | -2.0%[59 µM] | 0.4% | 34.2% | -3.3% | /
Cc1cccc(OCC(=O)Nc2ccc3c(c2)nc(CN2CCCCC2)n3C)c1 | 31.6µM* | ? | 30.7% | 89.1µM*! | /
O=C1C(=O)N(CCN2CCOCC2)C(c2ccccc2F)/C1=C(\O)c1ccc(S(=O)(=O)N2CCOCC2)cc1 (stereo not given) | 50.1µM* | -23.4% | 9.5% | -14.7% | /
COc1cccc(CNS(=O)(=O)c2ccc(-n3cnnn3)c(C)c2)c1 | 2.0% | -0.5% | 48.1% | -7.7% | /
CC(=O)COc1ccc2c(c1C)O/C(=C\c1ccco1)C2=O | 28.2µM* | -33.7% | 10.9% | -28.1% | /
COc1cccc(CNC(=O)c2cc3c(cc2Cl)N2CCCCCC2=NS3(=O)=O)c1 | 11.2µM* | 10.5% | 33.3% | -9.0% | -0.5%
COc1ccc2[nH]cc(CCNC(=S)NCCc3ccccc3)c2c1 | 44.7µM* | 28.2µM* | -1.9% | ? | -2.4%
COc1ccc(C(=O)NCC2(N3CCN(C)CC3)CCCCC2)cc1 | -5.8%[59 µM] | 2.3% | 36.5% | 4.0% | /
COc1cccc(CN(Cc2cccnc2)S(=O)(=O)c2ccc(-n3cnnn3)c(C)c2)c1 | ? | 79.4µM* | 11.6% | 89.1µM* | -5.4%
COc1ccc(NC(=S)Nc2cccc(C(C)=O)c2)cc1OC | ? | ? | -4.7% | -15.9% | -7.8%[11.4 µM]
CCn1c(SCC(=O)Nc2cccc(Cl)c2)nnc1-c1nonc1NC(C)=O | 7.4%[59 µM] | 2.1% | 53.6% | -1.3% | /
Cc1ccc(CC2SC(N)=NC2=O)cc1 (stereo not given) | 16.1% | -38.9% | 55.4% | -22.6% | -2.6%
CN(CCO)c1nc(N)c2c(N)nc3c(c2c1C#N)CC(=O)N3Cc1cccs1 | ? | -26.2% | 34.0% | -6.5% | 15.3%
Cc1ccc(NC(=O)CCCCCC2NC(=O)NC2C)cc1 (stereo not given) | ? | 0.794µM* | 1.12µM* | 0.355µM* | /
COCCN(Cc1cc2cc(C)c(C)cc2nc1Cl)C(=O)Nc1ccccc1 | -14.7%[59 µM] | 53.0% | 3.3% | -19.5% | 6.2%
CCC(Sc1nnc2c(n1)[nH]c1ccccc12)C(=O)Nc1nnc(C(C)C)s1 (stereo not given) | -36.9%[59 µM] | -8.6% | 20.9% | -5.8% | /
NC(=O)C1CCN(c2cc(Cl)nc(N)n2)CC1 | -2.8% | -19.4% | -23.7% | 10µM* | 8.2%
N#Cc1ccc(OCCN2CCc3ccccc3C2)cc1 | / | / | ? | 25.1µM* | /
c1ccc2c(c1)nc(NCCN1CCOCC1)c1nncn12 | 50.1µM* | 11.6% | 39.2% | -7.6% | 4.2%
O=c1c2ccccc2ncn1CCCOc1ccccc1[N+](=O)[O-] | 6.6% | 4.4% | 26.7% | 1.3% | -1.5%
SMILES | G9a inh | BAZ2B block | HP1b binding inh | JMJD2A Tudor | L3MBTL1 block
O=c1c(-c2ccccc2)c(-c2ccccc2)oc2cc(O)cc(O)c12 | 41.0%[0.501 µM] | 70.8µM* | -17.9% | ? | /
O=C(C1CCCN(C2CC(=O)N(c3ccc(F)cc3)C2=O)C1)N1CCCC1 (stereo not given) | 44.7µM* | -9.2% | 28.3% | 31.6µM* | /
Cc1c(N/C=C(\Cl)C(=O)C(F)(F)F)c(=O)n(-c2ccccc2)n1C | 25.1µM* | ? | 7.5% | -16.5% | /
Cc1ccc(CN2CCN(Cc3cnn(-c4ccc(F)cc4)c3)CC2CCO)o1 (stereo not given) | 12.8%[12.7 µM] | -23.5% | 8.1% | -8.0% | -8.1%
COc1cc(C2CC(=O)N(Cc3ccc(F)cc3)c3ccccc3S2)cc(OC)c1OC (stereo not given) | -26.7%[59 µM] | ? | 20.0% | -17.5% | /
O=C(O)c1cccnc1Nc1cccc(C(F)(F)F)c1 | 11.3%[59 µM] | 79.4µM* | 20.6% | 5.8% | 8.2%
C#CCOCCOCCOCCNc1nc(N2CCN(C(=O)Cn3cc(CC(C)O)nn3)CC2)nc(N2CCN(C(=O)[C@H]([C@@H](C)O)n3cc(CCCCN)nn3)CC2)n1 (stereo not given in full) | / | / | 4.3% | -13.3% | /
CCCNC(=O)c1ccc2nc(-c3ccccc3)c(-c3ccccc3)nc2c1 | -0.3%[59 µM] | 10.9% | 45.4% | -6.1%[11.4 µM] | 5.4%
CCc1ccccc1NC(=O)Cn1c(C(=O)OC)cc2oc(C)cc21 | -8.1%[59 µM] | 0.6% | 0.7% | -12.0% | /
O=C(Nc1nc2ccccc2c(=O)s1)c1ccc(F)cc1Cl | 70.8µM* | 6.2% | 16.7% | -13.4% | /
CCOC(=O)C1CCN(C(c2ccc(OCC)cc2)c2c(O)cc(C)n(CCOC)c2=O)CC1 (stereo not given) | ? | 3.2% | 15.6%[57 µM] | -35.4% | /
COc1ccc(Cl)cc1NC(=O)CN1CCc2ccccc21 | 22.4µM* | ? | 27.2% | -25.5% | -11.8%
COc1cccc(NC(=O)c2cn(C3CCCCC3)c(=O)c3c2c2ccccc2n3C)c1 | -7.2%[59 µM] | -10.8% | 22.2% | -3.4% | /
CS(=O)(=O)N1N=C(c2ccco2)CC1c1ccc(Br)cc1 (stereo not given) | 35.5µM* | -11.0% | 45.8% | -3.8% | 0.4%
Cc1ccc(C(=O)CC(SCC(=O)O)c2ccc([N+](=O)[O-])cc2)cc1 (stereo not given) | 25.1µM* | ? | 50.1µM* | ? | -9.2%
Cc1ccc2nc(-c3cccnc3)c(Nc3ccccc3C)n2c1 | -6.8% | -3.4% | 1.6% | -9.9% | /
Cc1cc(NC(=O)Cc2ccsc2)ccc1Br | -10.9% | 8.3% | 47.9% | -3.9% | /
Cc1ccc(C)c(S(=O)(=O)N2CCN(C(=O)CSC(=S)N3CCCC3)CC2)c1 | 50.1µM* | 4.5% | 29.9% | -12.1% | 9.6%
CCN(c1ccc(NC(=O)COC(=O)CCc2cc(OC)c(OC)c(OC)c2)cc1)C(C)C | 25.1µM* | -38.0% | ? | ? | -20.4%
CCOc1cc(/C=C2\C(=N)N3N=C(S(=O)(=O)CC)SC3=NC2=O)ccc1OC(=O)c1ccco1 | 44.7µM* | ? | 28.4% | -4.7% | /
COC(=O)C(C)Oc1ccc2c(c1)O/C(=C\c1ccco1)C2=O (stereo not given) | 11.2µM* | ? | -9.2% | 50.1µM* | /
